The record followed here is PubChem BioAssay AID1949 (Southern Research Institute, 2009).

SMILES strings stand for the structures. Hit rate of the full screen: of about 100,000 compounds, about 1,600 (1.6%) were called active. Roughly 3% stayed inconclusive and do not appear here. How the calls were made is not given here. Only a sample is shown.

A short description of the test: Confirmatory growth inhibition assay against Mycobacterium tuberculosis H37Rv, potency (AID 1949).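 On inhibition: bacteria grown 7 days with compound before Alamar blue readout; 0% = untreated bacteria wells and 100% = bacteria with saturating antibiotic.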 Particulars: M. tuberculosis H37Rv growth inhibition; hits give high values, concentration not given here.
By inhibition is commonly meant the share of the control response that was lost under treatment. `CCOc1ccc(N2C(=O)CC(NCCNC(=O)c3ccc(Cl)cc3)C2=O)cc1` (configuration not stated): the inhibition was 2.16% (inactive). Next, `Cc1cc(C(=O)NC2CCCc3ccccc32)no1` (configuration not stated): “inactive”. Next, `COc1ccc(NC(=O)CSc2nnnn2-c2ccccc2Cl)c(OC)c1`: “inactive”.

With `Cc1sc2ncnc(SCC(=O)NCC3CCCO3)c2c1-c1ccc(Cl)cc1` (configuration not stated), the inhibition was 2.71% (inactive). Turning to `CS(=O)(=O)NC1c2cccc3cccc(c23)C1N1CCCCC1` (configuration not stated), the inhibition result was “inactive”. As to `CC1CN(C(=O)C(C)Oc2ccc(Cl)cc2Cl)CC(C)O1` (configuration not stated), the inhibition result is “inactive”.

As for `Cc1ccc(-c2nn(C)c(=O)c3ccccc23)cc1CNC(=O)c1cccs1`, the inhibition entry is “inactive”.

With `Cc1cc(Oc2coc3cc(OCC(=O)Nc4ccccc4)ccc3c2=O)cc(C)c1Cl`, the inhibition entry is “inactive”. Next, `COc1cc(C(=O)Nc2ccccc2C(=O)NCCc2ccccc2)cc(OC)c1OC`: “inactive”. Next, `Cn1nc([N+](=O)[O-])nc1Sc1nnc(-c2ccccc2)o1`: 49.7% (inactive). Consider `COc1ccc(-c2cc(C(=O)O)c3cc(Br)ccc3n2)c(OC)c1`, for which the inhibition entry is “inactive”. Next, `CN1CCCC1c1cccnc1N` (configuration not stated): 1.61% (inactive). Regarding `COc1ccc(NC(=S)N2CCN(c3ccc(F)cc3)CC2)c(OC)c1`, the inhibition entry is “inactive”. Turning to `O=[N+]([O-])c1ccccc1S(=O)(=O)N1CCN(c2ncccn2)CC1`, the inhibition entry is “inactive”.

For the molecule `Cc1ccc(-c2nnc(Nc3cccc(O)c3)c3ccccc23)cc1S(=O)(=O)NC(C)(C)CO`, the inhibition result is “inactive”. Next, `COC(=O)c1cccc(NC(=O)CCN2C(=O)c3ccccc3C2=O)c1`: “inactive”. Next, `O=C(c1cc2n(n1)C(C(F)(F)F)CC(c1ccccc1)N2)N1CCCc2ccccc21` (configuration not stated): “inactive”; `Cc1ccc(Nc2nc(CSc3nnc(-c4ccccc4)o3)cs2)cc1`: “inactive”; `CCCN1CCN(CCCNC(=S)Nc2ccc(F)cc2)CC1`: “inactive”. Next, `COc1ccc(C(=O)Nc2cccc(C(C)=O)c2)cc1I`: “inactive”. As to `CC1(C)Cc2nc3sc4c(=O)n(CC(=O)c5ccccc5)cnc4c3cc2CO1`, the inhibition was 0.12% (inactive). Next, `CC1(C)NC(=O)N(CCCSc2ccc(Cl)cc2)C1=O`: 4.37% (inactive); `Cc1ccc(NC(=O)c2cccc(F)c2)cc1[N+](=O)[O-]`: “inactive”; `CC1(C)Cc2nc(N3CCCC3)c(C#N)cc2CO1`: 1.56% (inactive). Turning to `O=C(NC(=S)Nc1ccc2c(c1)Cc1ccccc1-2)c1ccc(Br)cc1`, the inhibition entry was “inactive”. Consider `CC(=O)c1cccc(NC(=O)N2CCN(C(c3ccccc3)c3ccccc3)CC2)c1`, for which the inhibition result was “inactive”.

Take `COc1ccccc1NC(=O)c1c(NC(=O)c2ccccc2C)sc2c1CCCC2`: the inhibition entry was “inactive”. Next, `COc1ccc(Oc2ccc(NS(=O)(=O)c3ccc(NC(C)=O)cc3)cc2)cc1`: 0.37% (inactive); `O=C(CNC(=O)C1CCCCC1)NNC(=O)c1ccc(Cl)cc1Cl`: “inactive”. The result for `O=c1ccc2ccc(OCc3ccc(Br)cc3F)cc2o1` reads “inactive”; that for `C=C1C2(C(=O)Nc3ccc(Br)cn3)CCC(C2)C1(C)C` (configuration not stated), 0.92% (inactive); that for `COc1ccc(S(=O)(=O)N(C)CC(=O)NC2CCCCC2)cc1C`, 2.13% (inactive).

Regarding `CCn1c(SCC(=O)Nc2cccc(F)c2C)nnc1-c1ccc(OC)cc1`, the inhibition entry is “inactive”.

For `Cc1ccc(-c2cc(C(=O)NC3=NCCS3)c3cc(Br)ccc3n2)o1`, the inhibition was 3.59% (inactive). Next, `Cc1cccc(-n2c(CCc3ccccc3)nnc2SCC(=O)Nc2c(C)cc(C)cc2C)c1`: 7.24% (inactive); `O=[N+]([O-])c1ccc(NC(=S)NCCCn2ccnc2)cc1`: “inactive”; `COc1ccc(C)cc1N(CC(=O)NCc1ccc(Cl)cc1Cl)S(C)(=O)=O`: “inactive”. In the case of `O=S(=O)(NCCSc1ccccn1)c1ccc(Br)cc1`, the inhibition was 5.4% (inactive). Next, `CCCCc1ccc(NC(=O)c2ccc3ccccc3c2)cc1`: 0.83% (inactive); `COc1ccc(N2CCN(c3nc(NCCc4ccc(OC)c(OC)c4)nc(N4CCOCC4)n3)CC2)cc1`: 40.6% (inactive). Next, `CCCCc1ccc(NC(=S)N2CCN(C(=O)c3ccco3)CC2)cc1`: “inactive”; `O=C(c1cccs1)N1N=C(c2cccs2)CC1c1cccs1` (configuration not stated): “inactive”. Next, `CCOc1ccc(C(=O)c2oc3ccccc3c2NC(=O)C2COc3ccccc3O2)cc1` (configuration not stated): “inactive”; `O=C(NCc1ccccn1)Nc1ccc2c(c1)OCO2`: “inactive”; `Cc1onc(-c2ccccc2Cl)c1C(=O)Nc1nc2ccc(Cl)cc2s1`: “inactive”. Regarding `COc1ccc2nc(NC(=O)CN3CCCCC3)sc2c1`, the inhibition is 3.2% (inactive). The result for `CCSc1nc(-c2cccs2)cc(-c2cccs2)c1C#N` reads 5.48% (inactive); that for `CCCC(C)c1nnc(NC(=O)CSCc2ccccc2)s1` (configuration not stated), “inactive”. The result for `CC(C)NCC(O)Cn1c2c(c3ccccc31)CCCC2=O` (configuration not stated) reads “inactive”; that for `CCN(CC)CCCNC(=S)Nc1ccc(Br)cc1`, 1.11% (inactive); that for `CS(=O)(=O)N(CC(=O)Nc1ccccc1C(=O)N1CCCC1)c1cccc(F)c1`, “inactive”.

Take `Cc1ccc(CN2CCC(N3CCN(c4ccccc4F)CC3)CC2)cc1`: the inhibition entry was “inactive”.

As to `COc1ccc(S(=O)(=O)N(C(C)=O)c2ccc3oc4c(c3c2)CCCC4)cc1[N+](=O)[O-]`, the inhibition is 6.65% (inactive).

With `O=C(CCCCC(=O)NC1=NCCS1)NC1=NCCS1`, the inhibition is 1.73% (inactive). Next, `Cc1cc(Cl)ccc1OCC(=O)NCCCn1ccnc1`: “inactive”. Next, `COc1ccc(OC)c(NC(=O)c2cccc(F)c2)c1`: “inactive”. Next, `CCC(=O)Nc1nnc(SCC(=O)Nc2cccc(Cl)c2)s1`: “inactive”; `CC1=CC(c2ccc(Cl)cc2)n2ncnc2N1` (configuration not stated): “inactive”; `Cc1cc(C)c(NC(=O)COc2ccc(-c3ccccc3)cc2)c(C)c1`: 0.67% (inactive). On to `CN1C(=O)C2C(C1=O)N1C(c3cccs3)C3C(=O)N(C)C(=O)C3N1C2c1cccs1` (configuration not stated), for which the inhibition result is “inactive”.

As for `Cc1nnc(SCC(=O)Nc2cccc(Cl)c2Cl)n1-c1ccc(F)cc1`, the inhibition is 32.3% (inactive). Next, `Cc1cc(NC(=O)Cc2ccc(Br)cc2)no1`: “inactive”; `O=C(CSc1nc2ccccc2[nH]1)Nc1ccc(Cl)cn1`: “inactive”. Next, `Cc1c(NC(=O)CSc2nnnn2-c2ccc(O)cc2)c(=O)n(-c2ccccc2)n1C`: “inactive”; `Cc1ccc(CC(=O)Nc2ccc(S(=O)(=O)N3CCC(C)CC3)cc2)cc1`: “inactive”.

Take `COc1cc(S(=O)(=O)NC(c2ccccc2)c2ccccc2)ccc1Cl`: the inhibition result was “inactive”. The result for `O=C(CSc1nnc(-c2ccncc2)n1-c1ccccc1)c1ccc(Cl)cc1` reads “inactive”. Next, `COc1ccc(CC(=O)NC(=S)N2CCOCC2)cc1`: 2.63% (inactive); `COc1ccc(Cl)cc1C(=O)Nc1cc(C(F)(F)F)ccc1N1CCOCC1`: “inactive”; `C=CCc1cc(OC)ccc1OCCN1CCN(C)CC1`: “inactive”. Next, `O=C(c1csc2c1CCCC2)N1CCC2(CC1)OCCO2`: “inactive”; `C=CCN(c1ccc(C(=O)Nc2ccccc2-c2ccccc2)cc1)S(C)(=O)=O`: “inactive”; `CCc1ccc(OC(C)c2nnc(SCC(=O)Nc3ccc(C)c(C)c3)n2CC)cc1` (configuration not stated): 1.06% (inactive).

Turning to `COc1ccc(OC)c(C2C(C#N)=C(N)OC(c3ccccc3)=C2C#N)c1` (configuration not stated), the inhibition result is “inactive”. Next, `Cc1ccc(C(=O)CCC(=O)Nc2ccccc2C)cc1C`: “inactive”; `Cc1ccc(NC(=O)CSc2nnc(N)s2)cc1`: “inactive”; `COc1ccccc1CNC(=O)c1cc(OC)c(OC)cc1OC`: 2.59% (inactive). The result for `N#Cc1ccc(NC(=S)NCCN2CCOCC2)cc1` reads “inactive”. The result for `CC(C(=O)Nc1cccc(C(F)(F)F)c1)N(c1ccc(Oc2ccccc2)cc1)S(C)(=O)=O` (configuration not stated) reads 12.4% (inactive); that for `O=C(C1CCN(C(=S)NC2CC2)CC1)N1CCCCCC1`, “inactive”; that for `Cc1ccc(C(C)C)c(OCC(=O)NNC(=S)NCCc2ccccc2)c1`, “inactive”. Take `COc1ccc(CNC(=O)C2CCCN2CCc2ccccc2)cc1OC` (configuration not stated): the inhibition is 4.85% (inactive). Next, `CCOC(=O)c1ccc(NC(=S)NNc2nc(C)cc(C)n2)cc1`: “inactive”; `CCOC(=O)C1=C(C)N=c2s/c(=C\c3c4ccccc4cc4ccccc34)c(=O)n2C1c1ccccc1Cl` (configuration not stated): “inactive”; `Cc1cc(C)cc(C(=O)Nc2ccc(CN3CCOCC3)cc2)c1`: “inactive”.

For `CC(C)(C)C1(c2ccccc2)NC(=O)NC1=O` (configuration not stated), the inhibition is 0.0333% (inactive). The result for `CCN(CC)CC(=O)Nc1ccccc1OC` reads “inactive”; that for `OCCNCCOc1ccc2ccccc2c1Br`, “inactive”. The result for `N#C/C(=C\C=C\c1ccccc1Cl)c1nc2ccccc2[nH]1` reads “inactive”. Next, `C=CCn1c(SCC#CCO)nc2ccccc2c1=O`: “inactive”. With `COc1ccccc1CCNC(=O)c1ccc(COCC(F)(F)C(F)F)cc1`, the inhibition result was “inactive”. Next, `CCCCOc1cccc(C(=O)NC(=S)Nc2cccnc2)c1`: “inactive”. The result for `Cc1ccc(SCC(=O)Nc2ccc(S(=O)(=O)Nc3cccc(C(F)(F)F)c3)cc2)cc1` reads “inactive”; that for `CCc1ccc(-n2c(C)cc(C=NO)c2C)cc1`, 17.1% (inactive). Next, `COc1ccc(S(=O)(=O)N(CC(=O)NC2CC3CCC2C3)c2ccccc2)cc1OC` (configuration not stated): “inactive”; `O=C1C2CCCCC2C(=O)N1c1n[nH]c(CCc2ccccc2)n1` (configuration not stated): “inactive”; `CCc1cccc(C)c1NC(=O)CN(c1ccc(C)c(C)c1)S(=O)(=O)c1ccc(Cl)cc1`: “inactive”. For the molecule `COc1ccc(NC(=S)N2CCN(Cc3cccc(F)c3)CC2)c(OC)c1`, the inhibition entry was “inactive”. The result for `O=C(NCc1ccc2c(c1)OCO2)Nc1ccc([N+](=O)[O-])cc1` reads “inactive”. Turning to `c1ccc2c(c1)nc(-c1cscn1)n2Cc1ccc(-c2nn[nH]n2)cc1`, the inhibition entry is “inactive”. Next, `COc1ccc(S(=O)(=O)Nc2cccnc2)cc1C`: “inactive”; `COc1cc(NC(=O)c2ccc(F)cc2)ccc1NC(=O)C(C)C`: “inactive”.

Regarding `O=C(c1cn(-c2ccccc2)nc1-c1cccnc1)n1nnc2ccccc21`, the inhibition was 2.67% (inactive).

For `COc1ccc([N+](=O)[O-])cc1NC(=O)c1cc(-c2ccc(OC)c(OC)c2)nc2ccccc12`, the inhibition entry is “inactive”. The result for `CCCN1CCN(C(=O)c2ccncc2)CC1` reads 1.8% (inactive); that for `COc1ccc2c(c1)sc1nc(-c3cc4cccc(OC)c4oc3=O)cn12`, “inactive”. Regarding `Cc1ccc(OCCSC2=NN2c2cc(C)nc(N)n2)cc1`, the inhibition result is “inactive”.
